# Experimental data as given in PubChem BioAssay (NCATS).
# Results filed as inconclusive are left out. Where a call stands in place of a potency, no number is given. Unmarked numbers belong to inactive results. Active and inactive are the calls of the source. Calls follow the shape of the dose curve; as a rule, active = well fitted curve in the direction sought with a large enough effect; inconclusive = small, poorly fitted or top-dose-only effect, or another doubt; inactive = no such curve, though single readings can be large; an effect the other way counts as inactive or inconclusive.
# Assays:
# [1] = qHTS of pediatric cancer cell lines to identify multiple opportunities for drug repurposing: Primary screen for SK-N-SH cells (AID 1347098); also: nearly all actives have a fitted effect of over 65% in size; also: potency is read from the fitted curve at half-maximal effect
# How it was run: (§1)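 Cells (500-1,000/well) rested 5 h, then received compounds for 48 h; metabolically active cells were measured by CellTiter-Glo luminescence. Final concentrations spanned up to 46 µM (MIPE, 11-point) or 0.59 nM-46 µM (NPC, 8-point) in primary screens, 11-point in follow-ups.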
# [2] = qHTS of pediatric cancer cell lines to identify multiple opportunities for drug repurposing: Primary screen for NB1643 cells (AID 1347099); also: nearly all actives have a fitted effect of over 50% in size; also: potency is read from the fitted curve at half-maximal effect
# How it was run: (§2)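 CRCs from 8- or 11-point titrations (lowest final 0.59 nM NPC, 0.78 nM MIPE). Cell viability: CellTiter-Glo after 48 h incubation, 15 min room-temperature development, luminescence imaging.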
# [3] = qHTS of pediatric cancer cell lines to identify multiple opportunities for drug repurposing: Primary screen for LAN-5 cells (AID 1347100); also: potency is read from the fitted curve at half-maximal effect
# How it was run: (§3)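 Cells (500-1,000/well) in growth media were settled 5 h at 37 degrees C, then given compounds for 48 h. Viability was read as CellTiter-Glo luminescence. Primary runs used MIPE at 11 points (0.78 nM-46 µM) and NPC at 8 points (0.59 nM-46 µM); follow-ups used 11 points.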
# [4] = qHTS of pediatric cancer cell lines to identify multiple opportunities for drug repurposing: Primary screen for BT-12 cells (AID 1347101); also: nearly all actives have a fitted effect of over 25% in size; also: potency is read from the fitted curve at half-maximal effect
# How it was run: as §1
# [5] = qHTS of pediatric cancer cell lines to identify multiple opportunities for drug repurposing: Primary screen for Rh18 cells (AID 1347102); also: nearly all actives have a fitted effect of over 65% in size; also: potency is read from the fitted curve at half-maximal effect
# How it was run: as §3
# [6] = qHTS of pediatric cancer cell lines to identify multiple opportunities for drug repurposing: Primary screen for RD cells (AID 1347104); also: nearly all actives have a fitted effect of over 55% in size; also: potency is read from the fitted curve at half-maximal effect
# How it was run: as §2
# [7] = qHTS of pediatric cancer cell lines to identify multiple opportunities for drug repurposing: Primary screen for Rh30 cells (AID 1347107); also: nearly all actives have a fitted effect of over 75% in size; also: potency is read from the fitted curve at half-maximal effect
# How it was run: as §3
# [8] = qHTS of pediatric cancer cell lines to identify multiple opportunities for drug repurposing: Primary screen for OHS-50 cells (AID 1347103); also: nearly all actives have a fitted effect of over 40% in size; also: potency is read from the fitted curve at half-maximal effect
# How it was run: as §1
# [9] = qHTS of pediatric cancer cell lines to identify multiple opportunities for drug repurposing: Primary screen for MG 63 (6-TG R) cells (AID 1347105); also: nearly all actives have a fitted effect of over 50% in size; also: potency is read from the fitted curve at half-maximal effect
# How it was run: as §2
# [10] = qHTS of pediatric cancer cell lines to identify multiple opportunities for drug repurposing: Primary screen for control Hh wild type fibroblast cells (AID 1347106);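 also: series mostly up to about 46 µM; a drop in luminescence marks cytotoxicity and a rise apparent proliferation; nearly all actives have a fitted effect of over 55% in size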
# How it was run: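 Viability after 48 h compound treatment at 37C, 500-1,000 cells/well, read as ATP luminescence with CellTiter-Glo. Primary screens used 11-point (MIPE, 0.78 nM-46 µM) or 8-point (NPC, 0.59 nM-46 µM) final concentrations; follow-up screens used 11-point dilutions.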
Compound,Potency [1],Potency [2],Potency [3],Potency [4],Potency [5],Potency [6],Potency [7],Potency [8],Potency [9],Potency [10]
CN(C)CCOc1cc(-c2cn[nH]c2)ccc1NC(=O)C1COc2ccccc2O1 (stereo not drawn),10.8 µM (active),9.35 µM (active),inactive,inactive,inactive,inactive,inactive,–,–,–
CC(C)(C)c1nc(-c2cccc(NS(=O)(=O)c3c(F)cccc3F)c2F)c(-c2ccnc(N)n2)s1,inactive,18.7 µM (active),inactive,–,inactive,–,–,inactive,inactive,–
O[C@@H](COc1cccc2ncccc12)CN1CCN(C2c3ccccc3[C@@H]3[C@H](c4ccccc42)C3(F)F)CC1 (stereo partly drawn),15.2 µM (active),3.32 µM (active),4.73 µM (active),–,–,18.7 µM (active),16.6 µM (active),15.5 µM (active),29.6 µM (active),inactive
Cn1cnc(-c2cc3nccc(Oc4ccc(NC(=S)NC(=O)Cc5ccccc5)cc4F)c3s2)c1,21.5 µM (active),16.6 µM (active),16.6 µM (active),–,–,–,–,34.3 µM (active),–,inactive
Cc1nc2c([nH]1)CCN(C(=O)c1ccc(NC(=O)c3ccccc3-c3ccccc3)cc1)c1ccccc1-2,inactive,inactive,inactive,–,inactive,inactive,inactive,–,inactive,inactive
NC(=O)c1ncn([C@@H]2O[C@H](CO)[C@@H](O)[C@@H]2O)n1,inactive,inactive,inactive,–,inactive,inactive,inactive,inactive,inactive,inactive
OCCn1cc(-c2ccc3c(c2)CCC3=NO)c(-c2ccncc2)n1,19.2 µM (active),11.8 µM (active),inactive,–,inactive,–,–,inactive,inactive,–
COc1cc(Nc2nc3ccccc3nc2NS(=O)(=O)c2ccc(NC(=O)c3ccc(C)c(OC)c3)cc2)cc(OC)c1,24.1 µM (active),inactive,inactive,–,inactive,–,–,–,–,–
CC=C1C2C=C(C)CC1(N)c1ccc(=O)[nH]c1C2 (stereo not drawn),inactive,inactive,inactive,–,inactive,inactive,inactive,inactive,inactive,inactive
CNC(=O)[C@H](CC1=CN=C2C=CCC=C12)NC(=O)[C@@H](CC(=O)NO)CC(C)C,1.21 µM (active),0.0662 µM (active),–,0.344 µM (active),inactive,1.18 µM (active),inactive,1.37 µM (active),9.35 µM (active),inactive
O=C(c1ccc(C(=O)N2CCC(N3CCCC3)CC2)c(Nc2ccccc2)c1)N1CCC(N2CCCC2)CC1,inactive,inactive,inactive,–,inactive,inactive,–,inactive,inactive,inactive
CN(C)CC[C@H](CSc1ccccc1)Nc1ccc(S(=O)(=O)NC(=O)c2ccc(N3CCN(Cc4ccccc4-c4ccc(Cl)cc4)CC3)cc2)cc1[N+](=O)[O-],7.64 µM (active),0.0187 µM (active),0.0209 µM (active),–,0.187 µM (active),5.9 µM (active),11.8 µM (active),6.85 µM (active),–,inactive
CC1(C)OC2CC3C4CC(F)C5=CC(=O)C=CC5(C)C4C(O)CC3(C)[C@]2(C(=O)CO)O1 (stereo partly drawn),inactive,inactive,inactive,–,inactive,inactive,inactive,inactive,inactive,inactive
CCCCC(F)(F)[C@@]1(O)CC[C@H]2[C@H](CC(=O)[C@@H]2CCCCCCC(=O)O)O1,inactive,inactive,–,inactive,inactive,inactive,inactive,inactive,inactive,inactive
COc1c(C)cnc(Cn2cnc3c(Cl)nc(N)nc32)c1C,0.341 µM (active),0.264 µM (active),0.166 µM (active),–,0.332 µM (active),–,inactive,0.432 µM (active),–,–
O=C(O)C1=CO[C@@H](O[C@@H]2O[C@H](CO)[C@H](O)[C@H](O)[C@H]2O)[C@@H]2C(CO)=CC[C@H]12,21.5 µM (active),inactive,inactive,–,inactive,inactive,inactive,inactive,inactive,inactive
Cc1cn([C@@H]2C[C@@H](O)[C@H](CO)O2)c(=O)[nH]c1=O,inactive,inactive,–,inactive,inactive,inactive,inactive,inactive,inactive,inactive
Cc1c(-c2cccc3c(CCCOc4cccc5ccccc45)c(C(=O)O)n(Cc4cccnc4)c23)c(COc2ccc(N3CCN([S+](=O)([O-])N(C)C)CC3)cc2)nn1C,inactive,23.5 µM (active),20.9 µM (active),–,–,33.2 µM (active),–,–,23.5 µM (active),inactive
CC(=O)OCC(=O)[C@@]1(O)CC[C@H]2[C@@H]3CCC4=CC(=O)C=C[C@]4(C)[C@@H]3[C@@H](O)C[C@@]21C,inactive,inactive,inactive,–,inactive,inactive,inactive,–,inactive,inactive
